Data: PubChem BioAssay (NCI)
About 83,000 compounds went through this panel and 20% of them were active in at least one assay; those are over-represented in the sample as a whole.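 Treatment: one concentration, 48 hours, 96-well format. Scoring: percent growth, with anything below 10 considered active.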 Values without a mark were called inactive. Active and inactive are the calls of the source.

The compounds below were run on SK-MEL-2 melanoma (assay: NCI-60 one-dose screen, 48 h (100 = growth as untreated, 0 = no growth, -100 = all killed)). Details: 10 µM unless noted.

Structure (SMILES) | growth
COc1ccc(/C=C/c2nc(Nc3ccc(S(=O)(=O)Nc4cc(C)on4)cc3)c3ccccc3n2)cc1 | 75.8%
NS(=O)(=O)c1ccc(CCN2C(=O)c3cc(Cl)c(Cl)cc3C2=O)cc1 | 96.5%
C/C=C(\C)C(=O)NC1=CC[C@@]2(C)C(=CCC3C2CC[C@@]2(C)C3CC[C@@H]2C(C)N(C)C)C1=O (stereo partly specified) | 86.5%
O=c1c2c(c(=O)n1O)c1c3ccc[nH]c3nc1c1nc3[nH]cccc3c12 | 99.4%
Cc1ccc(C(=O)/C(=C\c2ccc([N+](=O)[O-])cc2)S(=O)Cc2ccc(F)cc2)cc1 (stereo unspecified) | 62.3%
O=C(Nc1ncc(Cc2cc(Cl)ccc2Cl)s1)c1cccs1 | 50.5%
O=C(C[n+]1cccc2ccccc21)c1ccc(O)c(O)c1 | 90.8%
OCc1cnccc1NCCCCOc1ccc(Oc2ccccc2)cc1 | 81.6%
Oc1cccc(CCc2ccc(Oc3cc(CCc4cccc(O)c4)cc(O)c3O)cc2)c1 | 84.1%
CC/C(=C\c1ccc(OC)cc1)C(=O)c1ccc(OC)cc1 | 96%
CN1C(N2CCN(S(=O)(=O)c3ccccc3)CC2)=NS(=O)(=O)c2ccccc21 | 56.7%
O=C1Nc2ccc(F)cc2/C1=C\c1c(-c2ccccc2)nc2ccccn12 | 63.7%
O=C(Cn1c(C(=O)c2ccccc2)nc2ccccc21)c1ccc(F)cc1 | 60.7%
COc1ccc(C(=O)c2nc3ccccc3n2CC(=O)c2ccc(Cl)cc2)cc1 | 63.5%
CC(=O)[C@@H]1CC[C@]2(C(N)=O)CC[C@]3(C)[C@H](CC[C@@H]4[C@@]5(C)CCCNC(C)(C)[C@@H]5CC[C@]43C)[C@@H]12 | 86.2%
Oc1c(Cl)cc(Cl)c(Cl)c1CNCCNCc1c(O)c(Cl)cc(Cl)c1Cl | 18.3%
O=C1Nc2cc(Cl)ccc2/C1=C\c1c(-c2ccc(F)cc2)nc2ccccn12 | 23.7%
O=C(NO)c1ccc(-n2nc(-c3ccccc3)c3ccccc32)cc1 | 90.9%
O=C(CNCCN1CCOCC1)N1c2cccc3cccc(c23)N(C(=O)CNCCN2CCOCC2)C1c1cn(-c2ccccc2)nc1-c1cccc([N+](=O)[O-])c1 | 96.5%

Structure (SMILES) | growth
O=C1c2cccc3c(-c4ccc5c(c4)ncn5C4CCCCC4)ccc(c23)C(=O)N1CCO | 89.5%
CC(=O)Oc1ccc(/C=N/NC(N)=S)nc1 | 79.2%
NC(=S)N1N=C(c2ccccc2)CC1c1cn(-c2ccccc2)nc1-c1ccc(OCc2ccccc2)cc1 (stereo unspecified) | 90.4%
Cc1ccc(-c2nc3ccccn3c2/C=C2/C(=O)Nc3cc(Cl)ccc32)cc1 | 87.7%
Clc1ccc(-c2ccc(CNCC3CCNCC3)o2)c(-c2ccccc2)c1 | -75.7% (active)
CC(=O)[C@H]1CCC/C=C/[C@@H]2C[C@H](O)C[C@H]2[C@H](O)/C=C/C(=O)O1 | -14.3% (active)
CCOC(=O)c1cc(C(=O)c2ccc(Br)cc2)n2ccc(/C=C/c3cc[n+](CC(=O)c4ccc(OC)cc4)cc3)cc12 | 105%
COc1ccc(/C=C/c2nc(Nc3ccc(S(=O)(=O)Nc4nc(C)cc(C)n4)cc3)c3ccccc3n2)cc1 | 75.2%
Cc1ccc(C(=O)/C(=C/c2ccc([N+](=O)[O-])cc2)SCc2ccc(Cl)cc2)cc1 | 91.5%
O=C1c2c(c3c4cccc(F)c4[nH]c3c3ccc4ccccc4c23)C(=O)N1O | 51.5%
COc1ccc(C(=O)C2C(C#N)C(C#N)C3C=Cc4ccccc4N32)cc1 (stereo unspecified) | 44.5%
CCOC(=O)CC1CSC(N/N=C/c2ccc(-n3cccn3)cc2)=N1 (stereo unspecified) | 113%
CC(C)N1C(=O)/C(=C2\SC(=S)N(C(C)C)C2=O)SC1=S | 96.8%
CC(C)(C)[Si](C)(C)OC1[C@@H](O[Si](C)(C)C(C)(C)C)[C@@H](CNC(=O)NC(=O)CCl)O[C@H]1n1cnc2c(NC(=O)Nc3ccccc3)ncnc21 (stereo partly specified) | 42.7%
COc1ccc(-c2nc3sccn3c2/C=C/C(=O)c2ccc3c(c2)OCO3)cc1 | 87.4%
O=C1c2ccccc2C(=O)c2c([N+](=O)[O-])ccc(Cl)c21 | 107%
COc1ccc(/C=C/c2nc(Nc3cccc(NC(C)=O)c3)c3ccccc3n2)cc1 | 91.9%
Cc1ccc(-n2nc3c(c(C#N)c2=O)CC(c2ccccc2[N+](=O)[O-])C([N+](=O)[O-])=C3O)cc1 (stereo unspecified) | 98.8%
COc1cc(OC)cc(C(=O)C[n+]2cccc3cc[nH]c32)c1 | 103%

These compounds were tested on EKVX NSCLC in the same assay as above. Details: 10 µM unless noted.

Structure (SMILES) | growth
COc1ccc(/C=C/c2nc(Nc3ccc(S(=O)(=O)Nc4cc(C)on4)cc3)c3ccccc3n2)cc1 | 71.6%
NS(=O)(=O)c1ccc(CCN2C(=O)c3cc(Cl)c(Cl)cc3C2=O)cc1 | 103%
C/C=C(\C)C(=O)NC1=CC[C@@]2(C)C(=CCC3C2CC[C@@]2(C)C3CC[C@@H]2C(C)N(C)C)C1=O (stereo partly specified) | 32%
O=c1c2c(c(=O)n1O)c1c3ccc[nH]c3nc1c1nc3[nH]cccc3c12 | 93.4%
Cc1ccc(C(=O)/C(=C\c2ccc([N+](=O)[O-])cc2)S(=O)Cc2ccc(F)cc2)cc1 (stereo unspecified) | 58.5%
O=C(Nc1ncc(Cc2cc(Cl)ccc2Cl)s1)c1cccs1 | 64%
O=C(C[n+]1cccc2ccccc21)c1ccc(O)c(O)c1 | 76.8%
OCc1cnccc1NCCCCOc1ccc(Oc2ccccc2)cc1 | 50.6%
Oc1cccc(CCc2ccc(Oc3cc(CCc4cccc(O)c4)cc(O)c3O)cc2)c1 | 85.1%
CC/C(=C\c1ccc(OC)cc1)C(=O)c1ccc(OC)cc1 | 103%
CN1C(N2CCN(S(=O)(=O)c3ccccc3)CC2)=NS(=O)(=O)c2ccccc21 | 111%
O=C1Nc2ccc(F)cc2/C1=C\c1c(-c2ccccc2)nc2ccccn12 | 61.8%
O=C(Cn1c(C(=O)c2ccccc2)nc2ccccc21)c1ccc(F)cc1 | 83.2%
COc1ccc(C(=O)c2nc3ccccc3n2CC(=O)c2ccc(Cl)cc2)cc1 | 86%
CC(=O)[C@@H]1CC[C@]2(C(N)=O)CC[C@]3(C)[C@H](CC[C@@H]4[C@@]5(C)CCCNC(C)(C)[C@@H]5CC[C@]43C)[C@@H]12 | 93.9%
Oc1c(Cl)cc(Cl)c(Cl)c1CNCCNCc1c(O)c(Cl)cc(Cl)c1Cl | 22.4%
O=C1Nc2cc(Cl)ccc2/C1=C\c1c(-c2ccc(F)cc2)nc2ccccn12 | 34.5%
O=C(NO)c1ccc(-n2nc(-c3ccccc3)c3ccccc32)cc1 | 42.3%
O=C(CNCCN1CCOCC1)N1c2cccc3cccc(c23)N(C(=O)CNCCN2CCOCC2)C1c1cn(-c2ccccc2)nc1-c1cccc([N+](=O)[O-])c1 | 84.6%

Structure (SMILES) | growth
O=C1c2cccc3c(-c4ccc5c(c4)ncn5C4CCCCC4)ccc(c23)C(=O)N1CCO | 76.4%
CC(=O)Oc1ccc(/C=N/NC(N)=S)nc1 | 105%
NC(=S)N1N=C(c2ccccc2)CC1c1cn(-c2ccccc2)nc1-c1ccc(OCc2ccccc2)cc1 (stereo unspecified) | 78.3%
Cc1ccc(-c2nc3ccccn3c2/C=C2/C(=O)Nc3cc(Cl)ccc32)cc1 | 91.9%
Clc1ccc(-c2ccc(CNCC3CCNCC3)o2)c(-c2ccccc2)c1 | -15% (active)
CC(=O)[C@H]1CCC/C=C/[C@@H]2C[C@H](O)C[C@H]2[C@H](O)/C=C/C(=O)O1 | 6.77% (active)
CCOC(=O)c1cc(C(=O)c2ccc(Br)cc2)n2ccc(/C=C/c3cc[n+](CC(=O)c4ccc(OC)cc4)cc3)cc12 | 95.3%
COc1ccc(/C=C/c2nc(Nc3ccc(S(=O)(=O)Nc4nc(C)cc(C)n4)cc3)c3ccccc3n2)cc1 | 72%
Cc1ccc(C(=O)/C(=C/c2ccc([N+](=O)[O-])cc2)SCc2ccc(Cl)cc2)cc1 | 89%
O=C1c2c(c3c4cccc(F)c4[nH]c3c3ccc4ccccc4c23)C(=O)N1O | 63.8%
COc1ccc(C(=O)C2C(C#N)C(C#N)C3C=Cc4ccccc4N32)cc1 (stereo unspecified) | 56.7%
CCOC(=O)CC1CSC(N/N=C/c2ccc(-n3cccn3)cc2)=N1 (stereo unspecified) | 108%
CC(C)N1C(=O)/C(=C2\SC(=S)N(C(C)C)C2=O)SC1=S | 82.9%
CC(C)(C)[Si](C)(C)OC1[C@@H](O[Si](C)(C)C(C)(C)C)[C@@H](CNC(=O)NC(=O)CCl)O[C@H]1n1cnc2c(NC(=O)Nc3ccccc3)ncnc21 (stereo partly specified) | -40.4% (active)
COc1ccc(-c2nc3sccn3c2/C=C/C(=O)c2ccc3c(c2)OCO3)cc1 | 85.4%
O=C1c2ccccc2C(=O)c2c([N+](=O)[O-])ccc(Cl)c21 | 113%
COc1ccc(/C=C/c2nc(Nc3cccc(NC(C)=O)c3)c3ccccc3n2)cc1 | 94.3%
Cc1ccc(-n2nc3c(c(C#N)c2=O)CC(c2ccccc2[N+](=O)[O-])C([N+](=O)[O-])=C3O)cc1 (stereo unspecified) | 77.1%
COc1cc(OC)cc(C(=O)C[n+]2cccc3cc[nH]c32)c1 | 98%
